Data from the supplement of paper PMC10849652.
Of roughly 8,800 targets only a part is listed; those with a hit were picked by preference. About 0.5% of all pairs of compound and target were hits. Values without a mark were called inactive.

Experiments:
Test in all cases: log2 fold change, soluble protein after heating vs DMSO (PISA); higher = thermal stabilisation; K562 lysate, 10 uM; active = over 0.2 and 3.5 SD of the protein, either way, in both replicates (recomputed)
alvocidib = compound: CN1CC[C@H](c2c(O)cc(O)c3c(=O)cc(-c4ccccc4Cl)oc23)[C@H](O)C1 [alvocidib]
Summary of the method: (§1)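 Log-two fold change in thermal stability relative to solvent controls is reported from duplicates. For each sample, crude K562 extract from dounce-homogenised pellets in PBS pH 7.4 with 1 mM MgCl2, at 1 mg/mL protein, was treated with 10 μM compound for 30 min. Aliquots heated for 3 min across 48°C-58°C were pooled, brought to 0.5% NP-40 at 4°C and cleared at 21,000xg for 90 min. The supernatant was quantified by TMTpro 16plex LC-MS/MS with channel sums equalised.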

Tubastatin A = compound: CN1CCc2c(c3ccccc3n2Cc2ccc(C(=O)NO)cc2)C1 [Tubastatin A]
Summary of the method: as §1

[1] = compound: CNC(=O)C1=CC=CC=C1NC2=NC(=NC=C2Cl)NC3=C(C=C(C=C3)N4CCOCC4)OC
Summary of the method: as §1

defactinib = compound: CNC(=O)c1ccc(Nc2ncc(C(F)(F)F)c(NCc3nccnc3N(C)S(C)(=O)=O)n2)cc1 [defactinib]
Summary of the method: as §1

[2] = compound: CNc1nc(-c2ccc3c(N)n[nH]c3c2)cc(N2C[C@@H](C(=O)NC3CCCCC3)CC[C@H]2C)n1
Summary of the method: as §1

encorafenib = compound: COC(=O)N[C@@H](C)CNc1nccc(-c2cn(C(C)C)nc2-c2cc(Cl)cc(NS(C)(=O)=O)c2F)n1 [encorafenib]
Summary of the method: as §1

[3] = compound: COC(=O)[C@H](CCSC)NC(=O)C1=C(C=C(C=C1)NC[C@H](CS)N)C2=CC=CC=C2
Summary of the method: as §1

alisertib = compound: COc1cc(Nc2ncc3c(n2)-c2ccc(Cl)cc2C(c2c(F)cccc2OC)=NC3)ccc1C(=O)O [alisertib]
Summary of the method: as §1

[4] = compound: COc1cc2nc(-c3cc(F)ccc3O)nc(N[C@@H]3CNC[C@H]3C(C)(C)O)c2cc1OC
Summary of the method: as §1

gefitinib = compound: COc1cc2ncnc(Nc3ccc(F)c(Cl)c3)c2cc1OCCCN1CCOCC1 [gefitinib]
Summary of the method: as §1

lapatinib = compound: CS(=O)(=O)CCNCc1ccc(-c2ccc3ncnc(Nc4ccc(OCc5cccc(F)c5)c(Cl)c4)c3c2)o1 [lapatinib]
Summary of the method: as §1

pictilisib = compound: CS(=O)(=O)N1CCN(Cc2cc3nc(-c4cccc5[nH]ncc45)nc(N4CCOCC4)c3s2)CC1 [pictilisib]
Summary of the method: as §1

crizotinib = compound: C[C@@H](Oc1cc(-c2cnn(C3CCNCC3)c2)cnc1N)c1c(Cl)ccc(F)c1Cl [crizotinib]
Summary of the method: as §1

[5] = compound: C[C@H](C1=CC=C(C=C1)C(=O)NC2=C3C=CNC3=NC=C2)N
Summary of the method: as §1

duvelisib = compound: C[C@H](Nc1ncnc2nc[nH]c12)c1cc2cccc(Cl)c2c(=O)n1-c1ccccc1 [duvelisib]
Summary of the method: as §1

gandotinib = compound: Cc1cc(Nc2cc(CN3CCOCC3)c3nc(C)c(Cc4ccc(Cl)cc4F)n3n2)n[nH]1 [gandotinib]
Summary of the method: as §1

tozasertib = compound: Cc1cc(Nc2cc(N3CCN(C)CC3)nc(Sc3ccc(NC(=O)C4CC4)cc3)n2)n[nH]1 [tozasertib]
Summary of the method: as §1

doramapimod = compound: Cc1ccc(-n2nc(C(C)(C)C)cc2NC(=O)Nc2ccc(OCCN3CCOCC3)c3ccccc23)cc1 [doramapimod]
Summary of the method: as §1

bafetinib = compound: Cc1ccc(NC(=O)c2ccc(CN3CC[C@H](N(C)C)C3)c(C(F)(F)F)c2)cc1Nc1nccc(-c2cncnc2)n1 [bafetinib]
Summary of the method: as §1

[6] = compound: Cc1cccc(CC(=O)N2CCc3c2ccc(-c2cn(C)c4ncnc(N)c24)c3F)n1
Summary of the method: as §1

Sequence of UniProt Q96EE3 (Q96EE3 whole entry, looked up): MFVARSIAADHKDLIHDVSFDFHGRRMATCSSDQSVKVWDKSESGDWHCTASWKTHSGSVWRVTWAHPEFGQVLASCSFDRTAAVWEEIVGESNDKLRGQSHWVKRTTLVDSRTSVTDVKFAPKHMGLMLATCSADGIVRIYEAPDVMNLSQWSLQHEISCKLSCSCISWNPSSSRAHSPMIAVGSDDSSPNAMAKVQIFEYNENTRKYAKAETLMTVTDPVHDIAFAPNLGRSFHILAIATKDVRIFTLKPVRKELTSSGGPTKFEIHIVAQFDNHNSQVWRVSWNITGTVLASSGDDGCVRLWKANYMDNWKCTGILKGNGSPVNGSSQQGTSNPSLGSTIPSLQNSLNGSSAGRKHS
Sequence of UniProt P61224 (P61224 whole entry, looked up): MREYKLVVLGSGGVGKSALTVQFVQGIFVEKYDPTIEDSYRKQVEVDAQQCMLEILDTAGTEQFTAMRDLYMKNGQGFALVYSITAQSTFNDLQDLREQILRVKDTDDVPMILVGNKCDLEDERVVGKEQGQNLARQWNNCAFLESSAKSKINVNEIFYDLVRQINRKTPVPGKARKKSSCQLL
Sequence of UniProt Q9BRS2 (Q9BRS2 whole entry, looked up): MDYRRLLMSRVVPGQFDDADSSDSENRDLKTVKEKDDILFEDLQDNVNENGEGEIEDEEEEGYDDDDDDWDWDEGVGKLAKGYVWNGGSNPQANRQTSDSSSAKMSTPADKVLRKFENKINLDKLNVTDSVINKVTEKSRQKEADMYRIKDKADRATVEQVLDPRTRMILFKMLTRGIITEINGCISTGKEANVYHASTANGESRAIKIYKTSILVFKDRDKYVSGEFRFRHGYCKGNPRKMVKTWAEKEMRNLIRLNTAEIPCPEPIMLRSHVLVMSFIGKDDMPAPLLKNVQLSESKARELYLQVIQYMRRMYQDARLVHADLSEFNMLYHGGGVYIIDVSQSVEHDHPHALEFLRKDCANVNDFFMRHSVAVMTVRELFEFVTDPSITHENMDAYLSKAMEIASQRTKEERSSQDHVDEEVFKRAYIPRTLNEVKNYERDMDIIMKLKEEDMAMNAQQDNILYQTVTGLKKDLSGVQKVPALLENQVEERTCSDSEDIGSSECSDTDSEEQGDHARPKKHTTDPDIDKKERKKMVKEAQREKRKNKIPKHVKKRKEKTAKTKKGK
Sequence of UniProt Q8IYW5 (Q8IYW5 whole entry, looked up): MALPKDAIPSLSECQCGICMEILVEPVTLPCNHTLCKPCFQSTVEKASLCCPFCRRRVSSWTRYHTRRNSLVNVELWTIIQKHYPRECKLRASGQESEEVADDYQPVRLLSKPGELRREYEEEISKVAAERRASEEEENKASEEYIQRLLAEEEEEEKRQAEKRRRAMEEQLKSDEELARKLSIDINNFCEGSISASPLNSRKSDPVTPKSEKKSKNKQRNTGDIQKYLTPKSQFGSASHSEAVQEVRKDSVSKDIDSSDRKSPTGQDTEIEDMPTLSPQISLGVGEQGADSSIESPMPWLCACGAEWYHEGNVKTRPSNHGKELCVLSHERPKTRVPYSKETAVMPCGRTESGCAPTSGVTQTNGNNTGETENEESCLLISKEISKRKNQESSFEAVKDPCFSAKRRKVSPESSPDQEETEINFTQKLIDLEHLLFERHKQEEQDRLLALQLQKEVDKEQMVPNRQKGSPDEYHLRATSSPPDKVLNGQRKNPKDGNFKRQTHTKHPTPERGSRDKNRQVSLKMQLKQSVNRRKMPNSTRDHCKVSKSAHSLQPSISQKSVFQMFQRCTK
Sequence of UniProt O15027 (O15027 whole entry, looked up): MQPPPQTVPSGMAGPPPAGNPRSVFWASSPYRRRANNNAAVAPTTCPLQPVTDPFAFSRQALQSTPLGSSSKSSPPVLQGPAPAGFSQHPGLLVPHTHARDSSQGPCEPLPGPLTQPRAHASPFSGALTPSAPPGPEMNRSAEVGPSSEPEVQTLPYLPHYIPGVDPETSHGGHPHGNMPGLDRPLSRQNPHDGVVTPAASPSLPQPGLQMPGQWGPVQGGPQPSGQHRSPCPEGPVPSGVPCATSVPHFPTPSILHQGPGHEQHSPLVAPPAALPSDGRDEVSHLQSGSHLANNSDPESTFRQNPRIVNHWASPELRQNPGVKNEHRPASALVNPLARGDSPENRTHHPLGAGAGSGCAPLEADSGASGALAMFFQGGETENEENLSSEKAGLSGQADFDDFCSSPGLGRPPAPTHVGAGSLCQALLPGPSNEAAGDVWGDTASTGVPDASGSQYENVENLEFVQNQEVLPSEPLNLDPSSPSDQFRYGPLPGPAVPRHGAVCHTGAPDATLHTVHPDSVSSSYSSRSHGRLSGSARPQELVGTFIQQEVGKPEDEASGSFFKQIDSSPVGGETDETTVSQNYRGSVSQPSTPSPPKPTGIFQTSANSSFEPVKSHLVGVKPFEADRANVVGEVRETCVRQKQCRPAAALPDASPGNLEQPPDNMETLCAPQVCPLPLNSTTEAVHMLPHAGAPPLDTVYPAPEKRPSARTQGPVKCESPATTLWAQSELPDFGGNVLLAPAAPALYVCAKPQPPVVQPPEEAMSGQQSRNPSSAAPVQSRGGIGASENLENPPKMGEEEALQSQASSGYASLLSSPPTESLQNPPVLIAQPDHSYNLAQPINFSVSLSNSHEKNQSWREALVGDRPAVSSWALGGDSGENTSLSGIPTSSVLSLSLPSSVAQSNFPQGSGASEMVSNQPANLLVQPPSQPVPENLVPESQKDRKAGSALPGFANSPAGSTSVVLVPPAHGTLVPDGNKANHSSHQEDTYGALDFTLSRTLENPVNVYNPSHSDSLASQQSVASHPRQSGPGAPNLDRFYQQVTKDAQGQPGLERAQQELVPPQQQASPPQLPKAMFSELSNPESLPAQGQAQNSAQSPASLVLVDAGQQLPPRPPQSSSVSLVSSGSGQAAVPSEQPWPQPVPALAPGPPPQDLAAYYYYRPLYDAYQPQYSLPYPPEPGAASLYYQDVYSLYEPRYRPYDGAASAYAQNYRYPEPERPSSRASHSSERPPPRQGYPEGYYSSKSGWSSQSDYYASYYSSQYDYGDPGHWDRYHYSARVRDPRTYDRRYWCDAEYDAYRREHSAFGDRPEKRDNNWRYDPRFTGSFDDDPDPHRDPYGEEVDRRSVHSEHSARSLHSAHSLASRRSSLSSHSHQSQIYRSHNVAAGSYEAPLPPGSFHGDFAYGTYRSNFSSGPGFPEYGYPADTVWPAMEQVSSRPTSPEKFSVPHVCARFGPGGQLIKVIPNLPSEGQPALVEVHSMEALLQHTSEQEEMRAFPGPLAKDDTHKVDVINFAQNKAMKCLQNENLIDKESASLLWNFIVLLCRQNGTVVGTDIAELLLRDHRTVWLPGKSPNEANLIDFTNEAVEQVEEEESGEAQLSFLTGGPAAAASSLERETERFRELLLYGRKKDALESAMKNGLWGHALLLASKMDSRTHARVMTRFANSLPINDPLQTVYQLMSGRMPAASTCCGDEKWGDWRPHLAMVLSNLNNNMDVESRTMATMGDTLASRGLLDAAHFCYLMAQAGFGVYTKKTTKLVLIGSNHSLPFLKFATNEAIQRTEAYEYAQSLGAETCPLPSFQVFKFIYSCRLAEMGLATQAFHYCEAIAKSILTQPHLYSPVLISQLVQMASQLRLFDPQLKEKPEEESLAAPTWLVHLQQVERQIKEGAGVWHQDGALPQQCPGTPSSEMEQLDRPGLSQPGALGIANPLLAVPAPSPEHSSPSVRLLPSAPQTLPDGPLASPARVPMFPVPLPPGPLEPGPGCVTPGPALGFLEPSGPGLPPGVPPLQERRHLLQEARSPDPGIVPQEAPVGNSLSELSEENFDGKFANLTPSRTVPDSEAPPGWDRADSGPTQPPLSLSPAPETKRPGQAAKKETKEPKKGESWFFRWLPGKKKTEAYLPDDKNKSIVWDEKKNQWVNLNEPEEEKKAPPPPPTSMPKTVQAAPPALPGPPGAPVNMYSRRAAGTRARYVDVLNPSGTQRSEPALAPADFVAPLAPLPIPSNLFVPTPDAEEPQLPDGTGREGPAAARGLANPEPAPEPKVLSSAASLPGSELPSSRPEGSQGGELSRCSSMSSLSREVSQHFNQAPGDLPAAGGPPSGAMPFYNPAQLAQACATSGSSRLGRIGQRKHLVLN
Sequence of UniProt P78406 (P78406 whole entry, looked up): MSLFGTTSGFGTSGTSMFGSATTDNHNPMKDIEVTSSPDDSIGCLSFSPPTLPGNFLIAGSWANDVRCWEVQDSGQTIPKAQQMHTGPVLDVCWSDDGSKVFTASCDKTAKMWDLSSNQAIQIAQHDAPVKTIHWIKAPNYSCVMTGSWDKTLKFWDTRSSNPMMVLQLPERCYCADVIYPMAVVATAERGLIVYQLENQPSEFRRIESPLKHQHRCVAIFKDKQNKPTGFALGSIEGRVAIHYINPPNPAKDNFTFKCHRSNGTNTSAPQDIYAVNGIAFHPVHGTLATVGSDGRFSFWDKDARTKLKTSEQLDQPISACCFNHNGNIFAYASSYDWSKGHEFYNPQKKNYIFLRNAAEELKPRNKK
Sequence of UniProt Q7Z6M1 (Q7Z6M1 whole entry, looked up): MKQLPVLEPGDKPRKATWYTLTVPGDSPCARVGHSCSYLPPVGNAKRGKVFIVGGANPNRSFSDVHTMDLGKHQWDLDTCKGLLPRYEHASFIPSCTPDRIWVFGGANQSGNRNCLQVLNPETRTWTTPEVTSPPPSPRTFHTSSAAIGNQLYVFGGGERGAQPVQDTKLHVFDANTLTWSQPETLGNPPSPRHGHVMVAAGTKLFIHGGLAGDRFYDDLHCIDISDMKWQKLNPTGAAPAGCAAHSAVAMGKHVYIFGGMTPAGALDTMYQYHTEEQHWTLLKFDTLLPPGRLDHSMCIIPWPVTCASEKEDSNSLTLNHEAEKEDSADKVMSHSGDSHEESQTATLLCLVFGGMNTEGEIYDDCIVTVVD

| Target | log2 fold change (alvocidib) | log2 fold change (Tubastatin A) | log2 fold change [1] | log2 fold change (defactinib) | log2 fold change [2] | log2 fold change (encorafenib) | log2 fold change [3] | log2 fold change (alisertib) | log2 fold change [4] | log2 fold change (gefitinib) | log2 fold change (lapatinib) | log2 fold change (pictilisib) | log2 fold change (crizotinib) | log2 fold change [5] | log2 fold change (duvelisib) | log2 fold change (gandotinib) | log2 fold change (tozasertib) | log2 fold change (doramapimod) | log2 fold change (bafetinib) | log2 fold change [6] |
| --- | --- | --- | --- | --- | --- | --- | --- | --- | --- | --- | --- | --- | --- | --- | --- | --- | --- | --- | --- | --- |
| RABEPK (UniProt Q7Z6M1) | 0.03 | -0.048 | 0.004 | 0.014 | -0.025 | 0.004 | 0.032 | 0.002 | 0 | 0.01 | 0.003 | -0.016 | -0.008 | -0.069 | 0.018 | 0.007 | -0.033 | 0.005 | 0.024 | 0.04 |
| RCC1 isoform 2 (UniProt P18754) | 0.012 | -0.168 | 0.018 | 0.055 | -0.007 | 0.006 | 0.151 | 0.006 | -0.017 | -0.003 | -0.018 | 0.009 | -0.063 | -0.019 | 0.017 | -0.066 | 0.011 | -0.017 | -0.01 | 0.034 |
| RDH14 (UniProt Q9HBH5) | -0.001 | -0.033 | 0.088 | -0.044 | -0.123 | -0.028 | -0.199 | 0.07 | -0.043 | -0.07 | 0.082 | -0.028 | 0.009 | -0.191 | 0.002 | 0.176 | 0.043 | 0 | -0.005 | 0.198 |
| RAE1 (UniProt P78406) | -0.038 | -0.072 | 0.039 | -0.004 | -0.044 | 0.038 | 0.345 (active) | -0.015 | -0.002 | 0.033 | 0.055 | 0.003 | 0.05 | -0.158 | -0.063 | 0.031 | -0.071 | -0.032 | 0.235 | 0.111 |
| RASA2 (UniProt Q15283) | 0 | -0.078 | 0.019 | 0.053 | -0.064 | -0.059 | 0.113 | -0.003 | -0.008 | -0.003 | 0.026 | -0.089 | -0.014 | -0.007 | -0.045 | -0.087 | 0.013 | 0.072 | -0.078 | 0.096 |
| RSU1 (UniProt Q15404) | 0.12 | 0.057 | -0.021 | -0.042 | -0.008 | -0.035 | -0.035 | -0.005 | 0.015 | 0.023 | 0.001 | 0.045 | 0.07 | 0.329 (active) | 0.007 | -0.116 | 0.015 | -0.045 | 0.039 | -0.135 |
| RNF168 (UniProt Q8IYW5) | 0.037 | -0.03 | 0.068 | -0.026 | -0.03 | -0.046 | -0.102 | -0.078 | -0.043 | 0.079 | -0.034 | 0.063 | 0.027 | -0.015 | 0.037 | 0.002 | -0.088 | -0.008 | -0.212 | -0.036 |
| SEH1L isoform 1 (UniProt Q96EE3) | -0.042 | 0 | 0 | -0.028 | -0.014 | -0.007 | -0.077 | 0.001 | 0.01 | -0.004 | -0.03 | -0.009 | 0.01 | -0.027 | -0.049 | 0.029 | 0.011 | 0.007 | -0.085 | 0.052 |
| RMC1 (UniProt Q96DM3) | -0.041 | -0.019 | 0.019 | 0.049 | -0.019 | 0.012 | -0.023 | 0 | -0.001 | 0.005 | -0.036 | -0.011 | -0.013 | -0.029 | 0.024 | -0.051 | -0.056 | 0.012 | -0.062 | 0.035 |
| RAB3IL1 (UniProt E9PK89) | -0.008 | -0.025 | 0.023 | 0.123 | 0.005 | 0.047 | 0.024 | 0.032 | -0.07 | 0 | -0.025 | 0.063 | 0.039 | 0.045 | -0.036 | 0.006 | 0.059 | -0.117 | -0.094 | 0.057 |
| RBM22 (UniProt Q9NW64) | 0.022 | 0.019 | 0.009 | 0.001 | 0.179 | 0.05 | -0.11 | 0.002 | 0.026 | 0.031 | -0.01 | -0.011 | 0.038 | 0.034 | 0.008 | -0.019 | 0.026 | 0.072 | 0.001 | -0.016 |
| RAP1B (UniProt P61224) | 0.039 | 0.05 | 0.005 | 0.02 | 0.025 | 0.011 | -0.034 | 0.015 | 0.057 | -0.054 | 0.009 | -0.006 | 0.008 | 0.215 (active) | -0.045 | -0.036 | 0 | 0.017 | 0.17 | -0.021 |
| RIOK1 (UniProt Q9BRS2) | 0 | 0.005 | 0.008 | -0.009 | 0.413 (active) | 0.006 | -0.006 | 0.01 | 0.168 | -0.019 | -0.044 | 0.197 | -0.015 | 0.92 (active) | 0.037 | -0.138 | 0.008 | 0.025 | -0.056 | -0.134 |
| RPS6KB1 (UniProt P23443) | -0.021 | -0.184 | 0.115 | 0.094 | -0.013 | -0.039 | 0.218 | -0.02 | 0.166 | 0.062 | 0.009 | 0.075 | 0.16 | -0.104 | 0.001 | 0.051 | 0.022 | -0.05 | 0.006 | 0.177 |
| SEC16A isoform 5 (UniProt O15027) | -0.005 | -0.09 | 0.011 | -0.014 | -0.002 | 0.011 | 0.01 | -0.001 | 0.013 | 0.014 | -0.019 | -0.044 | 0.018 | -0.039 | -0.013 | -0.014 | -0.001 | -0.002 | 0.031 | 0.029 |
| SEC13 isoform 3 (UniProt P55735) | 0.107 | 0.029 | -0.024 | -0.06 | -0.064 | 0.002 | -0.039 | 0.02 | -0.004 | 0.03 | 0 | 0.023 | 0.058 | 0.417 (active) | 0.02 | -0.076 | 0.01 | -0.031 | -0.016 | -0.068 |
